# Bioassay records: PubChem, National Center for Advancing Translational Sciences (NCATS)
# TDP1 inh – qHTS Assay for Inhibitors of Tyrosyl-DNA Phosphodiesterase (TDP1) | Potency, µM (doses to about 130 µM), inactives show at the highest dose activity change, negative = inhibition, usual class: inhibitors | AID 485290, 2010 | recombinant TDP1, AlphaScreen DNA substrate cleavage | Tyrosyl-DNA phosphodiesterase 1 (Homo sapiens), Q9NUW8 | 350,000 tested, 0.28% active; note: potency is the fitted concentration of half-maximal effect; nearly all actives have a fitted effect of over 40% in size
# Target sequence (Q9NUW8 whole entry, looked up): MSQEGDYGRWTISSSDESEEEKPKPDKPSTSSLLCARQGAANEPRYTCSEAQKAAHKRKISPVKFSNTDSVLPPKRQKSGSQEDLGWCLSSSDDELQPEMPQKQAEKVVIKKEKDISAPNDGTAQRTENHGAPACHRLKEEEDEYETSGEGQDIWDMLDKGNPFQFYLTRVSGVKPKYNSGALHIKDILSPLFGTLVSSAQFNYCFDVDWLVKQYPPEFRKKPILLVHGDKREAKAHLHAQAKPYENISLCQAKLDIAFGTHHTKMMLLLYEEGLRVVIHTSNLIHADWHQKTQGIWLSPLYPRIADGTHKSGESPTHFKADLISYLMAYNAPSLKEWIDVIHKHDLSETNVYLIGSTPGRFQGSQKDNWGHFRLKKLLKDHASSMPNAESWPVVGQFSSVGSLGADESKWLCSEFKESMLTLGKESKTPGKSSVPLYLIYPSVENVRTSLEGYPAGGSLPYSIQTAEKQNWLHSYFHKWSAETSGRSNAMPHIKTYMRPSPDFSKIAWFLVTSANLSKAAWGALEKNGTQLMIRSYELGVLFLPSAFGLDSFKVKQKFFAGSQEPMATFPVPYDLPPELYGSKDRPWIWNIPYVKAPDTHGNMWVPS
#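 Steps: enzyme plus compound, 15 min RT; add biotin/phosphotyrosine-FITC oligonucleotide (15 nM final), react 5 min; add donor/acceptor beads (10 ug/ml final), 10 min; read AlphaScreen. Tdp1 at 1 nM final.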
# TDP1 cell noCPT – qHTS for Inhibitors of human tyrosyl-DNA phosphodiesterase 1 (TDP1): qHTS in cells in absence of CPT; DT40 Tdp1-/- hTDP1 cells, no CPT, ATP luminescence, 48 h; Potency, µM (titrated, usually from 46.2 µM), inactives show top-dose activity change, negative = growth inhibition, usual class: inhibitors; 420,000 tested, 15% active; note: potency is the fitted concentration of half-maximal effect; nearly all actives have a fitted effect of over 55% in size
#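 Readout: luminescence from CellTiter-Glo after 30 min in the dark at RT. Cells: DT40 Tdp1-/- with stable hTDP1, 400/well. Exposure: compounds alone, ≥48 hr, 37 °C.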
# IL1B secr inh – qHTS for Inhibitors of Inflammasome Signaling: IL-1-beta AlphaLISA Primary Screen; THP-1 LPS/ATP IL-1B secretion, AlphaLISA, 16 h; active compounds read low; activity change, % at 57.5 µM; 360,000 tested, 4.7% active; in the data active = activity change below about -50%; inconclusive = mostly about -30% to -49%
#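 THP-1 cells pretreated 1 hr with compounds (up to 57.5 uM final), then stimulated with LPS (250 ng/mL final) plus ATP (1.25 mM final); secreted IL-1B measured by AlphaLISA after 16 hr, decreased signal indicating inhibition.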
# TDP1 cell CPT – qHTS for Inhibitors of human tyrosyl-DNA phosphodiesterase 1 (TDP1): qHTS in cells in presence of CPT. chicken DT40 Tdp1-/-;hTDP1 cells + 20 nM CPT, ATP luminescence, 48 h. Potency, µM (doses to about 46.2 µM), without a hit: at the highest dose activity change, negative = growth inhibition, usual class: inhibitors. 420,000 tested, 12% active; note: potency is the fitted concentration of half-maximal effect; nearly all actives have a fitted effect of over 55% in size
#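 Chicken DT40 Tdp1-/- cells complemented with human TDP1, 400 cells/well, exposed to compounds plus 20 nM camptothecin for at least 48 h at 37 C; viability read as ATP content by CellTiter-Glo luminescence.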
# Six1-Eya2 inh – qHTS Assay for Inhibitors of the Six1/Eya2 Interaction. Homeobox protein SIX1 (Homo sapiens) + Protein phosphatase EYA2 (Homo sapiens), …. 360,000 tested, 0.56% active. AlphaScreen GST-Six1/His-Eya2 binding, biochemical; active compounds read low. activity change, % (test concentration not listed); in the data active = activity change below about -65%; inconclusive = mostly about -30% to -63%
#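 Homogeneous AlphaScreen proximity assay pairing GST-Six1 with His-tagged Eya2 (added as 5X mix: 250 nM and 500 nM) in 50 mM Tris pH 8.0, 300 mM NaCl, 1 mM TCEP. Glutathione donor and nickel acceptor beads; 1 h, 37 °C, dark.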
# CtBP-E1A blk – qHTS Assay for Inhibitors of the CtBP/E1A Interaction. CtBP / adenovirus E1A interaction (AlphaScreen). AlphaScreen GST-E1A/His-CtBP binding, 1536-well; active compounds read low. activity change, % (test concentration not listed). 340,000 tested, 0.49% active. AID 651724, 2012; in the data active = activity change below about -65%; inconclusive = mostly about -30% to -63%
#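 GST-E1A and His-tagged CtBP (125 nM each as 5X stock) were preincubated with pin-transferred compound for 2 h at 37 °C in the dark, then glutathione donor and nickel acceptor beads were added for 1 h before AlphaScreen reading.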
# Starred values were filed as active, the others as inactive; ? = inconclusive; / = no result given; [ ] = another dose, or the depositor's remark. Hits are enriched below; roughly 18% of the tested compounds scored in any of these assays. Unless noted, calls come from the whole dose curve; as a rule, active = well fitted curve in the direction sought with a large enough effect; inconclusive = small, poorly fitted or top-dose-only effect, or another doubt; inactive = no such curve, though single readings can be large; an effect the other way counts as inactive or inconclusive. % is set by controls: 0 for no effect and ±100 for the full control effect.
SMILES,TDP1 inh,TDP1 cell noCPT,IL1B secr inh,TDP1 cell CPT,Six1-Eya2 inh,CtBP-E1A blk
O=C(Nc1nccs1)C1Cc2ccccc2CN1S(=O)(=O)c1ccc(F)cc1 (configuration not stated),4%,15µM*,6,?,-1,-11
O=C(CCCCCN1C(=O)CCC1=O)Nc1ncn[nH]1,5%,-6%,0,-23%,-4,14
COc1ccc(CCNCc2ccc(OCc3ccccc3)cc2)cc1,/,?,-99*,?,9,1
O=C(N/N=C\c1ccc(S(=O)(=O)O)o1)c1ccc2c(c1)OCO2,1%,-6%,-4,15%,-4,/
S=C(Nc1cc(Cl)ccc1Oc1ccccc1)N1CCN(c2ccccn2)CC1,/,?,-79*,?,-8,-10
Cc1ccc(C(=O)NC2CCN(C(=O)NCc3ccccc3)CC2)cc1,12%,-15%,38,2%,4,14
CCc1ccc(NC(=O)CSc2nnc(-c3ccc(N)cc3)n2C)cc1,/,?,/,-10%,/,/
CC(C)Oc1cccc(C(=O)C2CCCN(C(=O)CCc3cnn(C)c3)C2)c1 (configuration not stated),2%,?,14,16µM*,-1,12
CCCCCCCNC(=O)C1(CC2CC(c3ccc(Cl)cc3)=NO2)CCN(C(=O)c2cc(OCC)c(OCC)c(OCC)c2)CC1 (configuration not stated),/,10µM*,-28,21µM*,-4,1
COc1ccc(CNC(=O)Cn2c(=O)ccc3cc(S(=O)(=O)N4CCCC4)ccc32)cc1,2%,-24%,/,-11%,/,/
COc1ccc(CNC(=O)C[C@H]2C[C@H](C(=O)N3CCCCC3)[C@@]3(C)c4[nH]c5ccc(Cl)cc5c4CCN3C2=O)cc1OC,0%[56.1 µM],12µM*,-56*,18µM*,-21,-12
COc1cc(C(C(=O)NC2CCCCC2)N(C(=O)c2snc(C(N)=O)c2N)c2ccc(C)cc2)ccc1O (configuration not stated),1%,?,-5,-17%,5,-8
COc1ccc(N2CC(C(=O)N[C@H](C(=O)NC3CCCC3)C(C)C)CC2=O)cc1 (some centres not stated),3%,22%,11,-7%,7,6
Cn1cc(-c2coc3c(C(=O)NCc4cccnc4)cccc23)cn1,/,23µM*,-4,?,-7,-9
CCC(CC)C(=O)N(C)c1c(C)nc2c(OCc3ccc(C(F)(F)F)cc3)cccn12,/,18µM*,?,23µM*,2,1
O=C1N=C2SCCN2/C1=C\c1ccc(Cl)cc1,2%,?,-68*,-28%,9,4
COc1ccc(CN2CCC[C@]3(N[C@H](c4ccc(C)cc4)[C@@H]4C(=O)N(Cc5ccccc5)C(=O)[C@@H]43)C2=O)cc1,/,?,-22,?,-7,-8
O=C(Nc1cccc(-c2csc(-c3ccccc3)n2)c1)c1cccs1,-1%,16µM*,-63*,18µM*,-1,11
COc1ccc(S(=O)(=O)N(Cc2ccc(OC)c(OC)c2)Cc2ccco2)cc1,4%,18µM*,-14,23µM*,-14,1
O=C1C=C(Nc2ccc(O)cc2)C(=O)c2ccccc21,?,13µM*,-13,15µM*,?,-30
Cc1cccc2c1N(CCOc1ccccc1Cl)C(=O)C2=O,-5%,2.6µM*,-8,2.6µM*,0,9
O=C(CCCN1C(=O)c2cccc3cccc(c23)C1=O)N1CCN(c2ccccc2O)CC1,8%,15µM*,-14,?,?,-1
COc1ccccc1NS(=O)(=O)c1ccc2oc(SCC(=O)N3CCNC3=O)nc2c1,0%,?,-5,3.7µM*,-19,-12
COc1ccc2nc(SCC(=O)Nc3nonc3C)[nH]c2c1,6%,-7%,9,8%,-3,-13
Cc1ccc(C(=O)Nc2nc3n(n2)C(c2ccccc2)C=C(c2ccccc2)N3)cc1 (configuration not stated),-3%,?,/,?,/,/
SMILES,TDP1 inh,TDP1 cell noCPT,IL1B secr inh,TDP1 cell CPT,Six1-Eya2 inh,CtBP-E1A blk
CN(C)CCCNc1c2ccccc2nc2ccccc12,/,2.6µM*,-103*,2.9µM*,-12,-10
Cc1cccc(NC(=S)N2CCCC2)c1,3%[56.1 µM],-4%,14,-10%,2,0
Cc1ccc(S(=O)(=O)N2CCC(C(=O)NCc3ccccc3Cl)CC2)cc1,0%,?,-12,?,21,31
CCN(CC)C1Oc2cc3c(cc2C(c2cc(OC)c(O)c(OC)c2)C1C)OCO3 (configuration not stated),/,?,27,?,-2,2
CCOCCCn1c(SCC(=O)Nc2ccc(C(C)C)cc2)nc2c(sc3ccccc32)c1=O,1%,?,/,-23%,/,/
Cc1ccc(C(=O)N2C3C=CC(C3)C2(C(F)(F)F)C(F)(F)F)cc1 (configuration not stated),-1%,-23%,24,-26%,15,8
Cn1c(NCCN2CCOCC2)nc2c1c(=O)n(Cc1cccc(Cl)c1)c(=O)n2C,5%,?,-14,?,-15,-14
O=[N+]([O-])c1ccc(/C=N/Nc2nc(-c3ccccc3)c3cc(Br)ccc3n2)o1,5%,21µM*,-22,16µM*,-7,-3
CC(C)(C)n1nc2c(c1NC(=O)c1ccc(Cl)c([N+](=O)[O-])c1)CS(=O)(=O)C2,0%,1%,-98*,-26%,2,-7
Cc1ccc(-c2nc3ccc(C)cn3c2Cc2ccsc2)cc1,/,15µM*,-29,?,-9,3
COC(CNC(=O)c1ccc2c3c(onc13)-c1ccccc1C2=O)OC,4%,3.3µM*,-97*,2.9µM*,?,-30
